In the supplement of paper PMC6555819:

Assays:
Experiment in all cases: PBM binding z-score (relative to random genomic background probes); higher = stronger binding; sequences stand for … in GC…GCGATTGACAGCGTAGAATGAAGG
[1] = system: RARb homodimer (NR concentration 270 nM)
Procedure, shortened: (§1)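 Binding z-scores were set against random background probes. The data came from custom Agilent 4×180K protein-binding microarrays carrying double-stranded probes with 34-nt variable regions, incubated 1 h with ligand-free nuclear receptor dimers. Partner-specific antibodies detected binding, and scanned fluorescence was regression-normalized.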

[2] = system: RARg:RXRa (NR concentration 270 nM, RXRa partner concentration 90 nM)
Procedure, shortened: as §1

[3] = system: RARg homodimer (NR concentration 270 nM)
Procedure, shortened: as §1

[4] = system: RXRa DBDmut IVT, anti-RXR (DBD mutation: RXRa K156A/R161A, NR concentration 90 nM)
Procedure, shortened: as §1

[5] = system: RXRa homodimer (NR concentration 180 nM)
Procedure, shortened: as §1

[6] = system: THRa:RXRa (NR concentration 90 nM, RXRa partner concentration 90 nM)
Procedure, shortened: as §1

[7] = system: THRa homodimer (NR concentration 90 nM)
Procedure, shortened: as §1

[8] = system: VDR homodimer (NR concentration 270 nM)
Procedure, shortened: as §1

Row | Sequence | PBM binding z-score [1] | PBM binding z-score [2] | PBM binding z-score [3] | PBM binding z-score [4] | PBM binding z-score [5] | PBM binding z-score [6] | PBM binding z-score [7] | PBM binding z-score [8]
1 | ATTTCTAGGTAACAAGTTCAGTGAAAGAGAGGAC | 2.14 | 1.75 | 1.66 | 1.44 | 1.12 | 1.83 | 1.35 | 3.04
2 | TCTAGTTGGGCAAAGGTCACACACTCGAAATGCG | 5.01 | 6.49 | 5.87 | 1.44 | 7.41 | 3.99 | 1.54 | 2.26
3 | CCTTACGAGTCAAGGTTATAGCACGGGTGGTACG | 1.07 | 0.83 | 0.637 | 0.174 | 1.07 | 1.58 | 0.715 | 0.529
4 | ATCGAAAGGTCGACGAGGTGTGTATACACCGTTT | 2.54 | 4.07 | 3.97 | 1.18 | 4.14 | 2.22 | -0.542 | 0.527
5 | TCTAGCAGGCCAGAGGGTAACTCAAGAGGTACGG | 0.228 | 0.127 | 0.174 | -0.0485 | 0.497 | -0.104 | -0.765 | -0.49
6 | AGAACGAGGGCACGCTAAGTTGATAGCAGAGTAG | 1.19 | 2.2 | 2.4 | 1.74 | 1.49 | 1.97 | 0.0343 | 1.42
7 | GCTATTACTTGAAAGGGCAACCGAATGATTCTCG | 2.01 | 1.27 | 1.27 | 0.581 | 0.965 | 0.521 | -0.383 | -0.15
8 | GCAGACAGGTGAAACGCAGGTAACTCAAGGTGGC | 0.0427 | 0.907 | 0.318 | -0.708 | 0.523 | 1.76 | -0.397 | -0.202
9 | AATACAGGGTCACTAGGCCAGATTAGGTACGAAT | 3.44 | 5.37 | 4.96 | 3.03 | 5.9 | 3.57 | 1.46 | 2.83
10 | CGTCAAAGTTCCACTAAGGTAACGTAAAGCACGC | 0.376 | 0.418 | 0.398 | 0.475 | 0.357 | 4.02 | 1.69 | 0.238
11 | TCTTGTAGATGAACAGGAGGTTAAGAAAGATCGA | 0.252 | 0.473 | 0.0838 | 0.572 | 0.784 | 0.65 | -0.383 | -0.297
12 | ACCAGCAGGCCAAGTTTGGGTCACTCAAACAAAG | 2.33 | 2.44 | 1.51 | -0.217 | 0.731 | 2.61 | 0.952 | 0.435
13 | ATCGAAAGGTCGTGAGGTGCGTATACAGAAAGGC | 2.59 | 4.2 | 3.57 | 1.16 | 4.65 | 2.45 | -0.17 | 1.59
14 | CCGACTGGGGCAAGGTTACCGTAACGCACAGCCA | 1.39 | 1.08 | 1.28 | -0.694 | 1.04 | 1.22 | 0.42 | -0.25
15 | ATCTCTAGGTAAAAGTTCAGTGAATCCCGAGGAT | 2.42 | 1.68 | 2.06 | 0.516 | 1.54 | 1.24 | 0.375 | 1.7
16 | CGAACTAGGTCATTCAGGACAGTGAATACATTGA | 2.72 | 3.7 | 4.69 | 2.77 | 2.8 | 3.63 | 2.13 | 2.27
17 | CCTCGGAGGACAGAAGTTCAGAGCTGTCCGCTTT | 1.88 | 1.28 | 1.36 | 0.706 | -0.0645 | 0.325 | -0.73 | 0.521
18 | TCATATAAGTAATACAGGTGAAAGTCGGCATCTA | 0.481 | 0.675 | 0.621 | 2.03 | 1.42 | 0.662 | 0.191 | 0.605
19 | ATCTCTAGGTAACCAAGTTCAATGAATGCCGAAC | 1.68 | 0.955 | 1.08 | 1.64 | 0.925 | 1.89 | 0.952 | 3.84
20 | GCGACTGGGGCAGCAGCAGGTTACCATAACTTAA | 0.746 | 0.167 | 0.234 | -0.331 | -0.00155 | 0.651 | -0.162 | -0.595
21 | ATCTCTAGGTAACAAGTTCAGTGGAAGAGAGGAC | 1.89 | 1.22 | 1.25 | 1.13 | 0.888 | 1.56 | 1.13 | 2.02
22 | CCTCGGAGGAGAACAGGAGGTCAGAGCTGCCAGA | 2.87 | 2.04 | 1.63 | -0.274 | 1.76 | 2.21 | 0.793 | 0.851
23 | ATCTCTAGATAACCAAGTTCAGTGAATGCCGAAC | 1.07 | 0.446 | 0.535 | 0.852 | 0.659 | 0.42 | 0.172 | 2.11
24 | ACTATTCGTTGACTTAGGGCAACCGATACGACGC | 0.887 | 0.792 | 0.996 | 0.445 | 0.633 | 0.912 | 0.963 | 0.261
25 | CCTTACGGGTCAAGGTTATAGCACGGGTGGTACG | 3.41 | 5 | 5.02 | 0.875 | 5.55 | 3.02 | 0.771 | 1.46
26 | TCGAGTAGGTTACCAATAGGGCATTCAGCTTTCT | 0.965 | 1.78 | 0.593 | 0.262 | 0.749 | 0.215 | -0.961 | -0.368

Row | Sequence | PBM binding z-score [1] | PBM binding z-score [2] | PBM binding z-score [3] | PBM binding z-score [4] | PBM binding z-score [5] | PBM binding z-score [6] | PBM binding z-score [7] | PBM binding z-score [8]
27 | CAAACTAGGTCAAAGGTCAAAGGCGAGCCAACCA | 5.32 | 9.06 | 7.75 | 3.02 | 10.4 | 4.91 | 1.64 | 3
28 | TCTGCTACGTCAGTTGGTCAGCTAACGAGCTGCC | -0.763 | -0.688 | -0.884 | 0.0505 | -0.761 | -1.71 | -0.995 | -1.44
29 | TCTAGCAGGCCAGAGGGTCACCCAAGAGGTACGG | 2.74 | 3.04 | 2.17 | -0.135 | 2.96 | 1.97 | 0.143 | 0.203
30 | CGTCCAAGGTCAAAGGTCAGTTAAGAGATGACGG | 5.64 | 8.47 | 7.74 | 3.83 | 9.85 | 5.11 | 2.91 | 3.63
31 | CCTTACGGGACAAGGTTATAGCACGGGTGGTACG | 1.07 | 1.07 | 0.894 | -0.464 | 1.35 | 1.08 | 0.341 | 0.555
32 | TCTTGTAGATCAAAGGGTAAGAAAGCCGAAGCCT | -0.068 | 0.11 | -0.178 | 0.629 | 0.585 | -0.022 | -0.878 | -0.525
33 | CGTCCAAGGTCAAAGGTGAGTGAAGAGATGACGG | 4.48 | 6.91 | 6.63 | 3.77 | 8.39 | 4.4 | 2.28 | 2.92
34 | CCTAGTTGGTCAAGGTCGCACACGCTATAGGTAC | 2.39 | 1.87 | 2.27 | 0.634 | 1.83 | 2.64 | 1.75 | 2.3
35 | TTACCGAGGTGAAGGTCGTTGATCCCTCTGTAGA | 1.72 | 1.58 | 1.02 | -0.12 | 2 | 2.66 | 1.16 | 0.99
36 | ATATGTAGGATACATCCGGGTCATTCAGGCTATG | 2.18 | 1.58 | 1.43 | 0.223 | 1.95 | 2.99 | 1.95 | 2.23
37 | GCTAGCAGGGCATTTGGGTCACTCAATGACGGGC | 1.89 | 1.32 | 1.26 | 0.672 | 1.16 | 2.07 | 0.291 | 0.573
38 | TGTCAAAGTTCAAAGGTAACGTACGTATCCACAC | 3.77 | 6.34 | 5.94 | 4.49 | 6.98 | 2.98 | 0.0494 | 4.29
39 | CCTAGTCGGTCAAGGTCACACACGCTATAGGTAC | 4.9 | 5.15 | 5.64 | 2.13 | 4.64 | 4.26 | 4.28 | 3.91
40 | AGCCAAAGTTCACTAGGTAACGTAAGATTCAGCT | 3.85 | 4.99 | 5.83 | 4.29 | 3.74 | 1.91 | -0.25 | 3.46
41 | GCGACTGGGCCATCAGCAGGTTACCATAACTTAA | 0.461 | -0.0254 | 0.0324 | -0.654 | -0.151 | 0.132 | -0.441 | -0.661
42 | ACAGACAGGTGAGTGAAGGCAACTCAGCTGGACG | -0.0202 | 0.0165 | 0.418 | -0.43 | 0.192 | 0.383 | -0.689 | -0.742
43 | CCTCGGAGGACAGACGGTCAGAGCTGTCCGCTTT | 0.948 | 0.15 | 1.12 | -0.152 | -0.87 | -0.0863 | -0.156 | -0.276
44 | GGAACGAGGGCAAAGTGGATAGCATCTGTCGACG | 1.05 | 1.54 | 1.53 | 2.28 | 1.21 | 0.965 | -0.332 | 1.01
45 | CAAACTAGGTCAAGAGGCCAAAGTCCGCTTCCCG | 3.79 | 4.65 | 4.83 | 1.85 | 2.98 | 2.75 | 0.986 | 1.03
46 | ATATGTAGGTTACAACCGGGTCATTCAGGCTATG | 2.97 | 3.92 | 2.19 | 0.912 | 3.49 | 3.73 | 2.16 | 3.06
47 | ATCTCTAGGTAAGACTCAGTTCAGTGTAGAACGC | 0.758 | 0.266 | 0.408 | 0.967 | 0.133 | 0.88 | 0.909 | 1.39
48 | TATACAGGGTCAAAGGCCAGAGAACGAATGTCGA | 3.31 | 5.7 | 5.34 | 2.75 | 7.14 | 3.4 | 0.635 | 2.34
49 | AGTCAATGTTCACTAGGTAACGTAAGATTCAGCT | 0.00708 | 0.177 | 0.455 | 0.313 | 0.0273 | 0.29 | 0.282 | -0.164
50 | CAAACTAGGTCCCGAAAGGTCAAAGTCGAATGAC | 4.87 | 5.77 | 5.09 | 1.4 | 6.66 | 4.1 | 1.43 | 2.66
51 | TCTTGTAGATGAATAGAGGTTAAGAAAGTGCGCT | 1.19 | 0.961 | 0.531 | 1.66 | 1.68 | 1.72 | 0.0374 | 0.264
52 | CCTTACTGGTCACTGACAGGTTATAGCATTTGGA | 1.55 | 1.76 | 1.32 | 0.856 | 0.874 | 0.492 | 0.796 | 0.63
